In PubChem BioAssay (Tox21):
Values joined by “and” are separate entries in the source; they are usually repeats but may differ in a detail not shown here. Identical values can stand only once. Results filed as inconclusive are left out. A call without a number means that no potency is given here. Active and inactive are the calls of the source. The call rests on the fitted dose curve.

Assay: qHTS assay to identify small molecule antagonists of the estrogen receptor alpha (ER-alpha) signaling pathway using the BG1 cell line (AID 743080);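 further: BG1 cells stimulated with 17beta-estradiol alongside compound; nearly all actives have a fitted effect of over 25% in size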
Conditions: BG1Luc4E2 ERE-luciferase antagonist mode, luminescence; series mostly up to 70.3 µM; activity change, negative = inhibition: at the top concentration
Description: National Center for Advancing Translational Sciences [NCATS]
NIH Chemical Genomics Center [NCGC]
U.S. Environmental Protection Agency [EPA]
National Institutes of Environmental Health Sciences [NIEHS]
National Toxicology Program [NTP]
U.S. Food and Drug Administration [FDA]
Estrogen receptor (ER), a nuclear hormone receptor, plays an important role in development, metabolic homeostasis and reproduction. Endocrine disrupting chemicals (EDCs) and their interactions with steroid hormone receptors like ER causes disruption of normal endocrine function. Therefore, it is important to understand the effect of environmental chemicals on the ER signaling pathway. To identify ER antagonists, BG1-Luc-4E2 cell line (provided by Dr. Michael Denison from University of California) has been used to screen the Tox21 10K compound library. BG1Luc4E2 cell line endogenously expresses full-length ER-alpha and is stably transfected with a plasmid containing four estrogen responsive elements (ERE) upstream of a luciferase reporter gene.
Tox21 Assay Protocol Summary:
BG1-Luc-4E2 cells were cultured in phenol red free assay medium containing 10% charcoal stripped FBS for 5 days before the assay was performed. The cells were dispensed at 4,000 cells/4 uL of assay medium per well into white wall/solid-bottom 1536-well plates using a Multidrop Combi (ThermoFisher Scientific, Waltham, MA) dispenser. The assay plates were incubated at a 37C and 5% CO2 for 24 h, and then 23 nL of compounds dissolved in DMSO, positive controls or DMSO only was transferred to the assay plate using a Pintool station (Kalypsys, San Diego, CA), followed by addition of 1 uL of 17beta-estradiol in assay medium using a Flying Reagent Dispenser (Aurora Discovery, San Diego, CA). After the plates were incubated at 37 C and 5% CO2 for 21.5 h, 1 uL of CellTiter-Fluor reagent (Promega, Madison, WI) of measuring cytotoxicity was added using Flying Reagent Dispenser (FRD) to each well. The assay plates were incubated at 37 C and 5% CO2 for additional 30 min and the fluorescence intensity was quantified by a ViewLux plate reader (PerkinElmer, Shelton, CT). For measuring luciferase reporter gene activity, 4 uL of ONE-Glo reagent (Promega) was added to each plate using an FRD and luminescence was quantified by a ViewLux plate reader after 30 min incubation at room temperature.
Potency means the concentration at half of the fitted maximal effect.

For `C1CNCCN1`, which Potency is on record?
The Potency was “inactive”.

Which Potency does the source give for `CCOC(=O)C(C)(C)Oc1ccc(Cl)cc1` here?
The Potency was “inactive”.

For `COc1cc(O)c(C(=O)c2ccccc2)cc1S(=O)(=O)O`, which Potency is on record?
The Potency was “inactive”.

With `CCCCCCCCCCCCCCCCCC(=O)OCC(O)CO` (stereo not given) as the molecule, how does the Potency read?
Its Potency is “inactive”.

For `C=C(C)OC(C)=O`, which Potency is on record?
The Potency was “inactive”.

With `OC[C@@H](O)[C@@H](O)[C@H](O)[C@H](O)CO` as the molecule, how does the Potency read?
The Potency was “inactive”.

With `COc1ccccc1NC(=O)CC(C)=O` as the molecule, how does the Potency read?
Its Potency is “inactive”.

Which Potency does the source give for `CC1(C)O[C@@H]2[C@@H](CO[C@@]3(COS(N)(=O)=O)OC(C)(C)O[C@@H]23)O1` here?
The Potency was “inactive”.

Which Potency does the source give for `CC1=NN(c2ccccc2)C(=O)C1` here?
The Potency was “inactive”.

Which Potency does the source give for `CC1=C(/C=C/C(C)=C/C=C/C(C)=C/C(=O)O)C(C)(C)CCC1` here?
The Potency was 335 nM (active) and 77 nM (active).

For `CC(C)(C)NCC(O)c1ccc(O)c(CO)c1` (stereo not given), which Potency is on record?
The Potency was “inactive”.

Which Potency does the source give for `NC(=O)OCC(COC(N)=O)c1ccccc1` here?
The Potency was “inactive”.

For `Cc1c(N(C)C)c(=O)n(-c2ccccc2)n1C`, which Potency is on record?
The Potency was “inactive”.

With `COCCOCCOC` as the molecule, how does the Potency read?
Its Potency is “inactive”.

Which “activity change, negative = inhibition” value does the source give for `CCCCOC(=O)CCCCCCCCC(=O)OCCCC` here?
Its value is 10.7% (inactive).

With `Oc1cccc(O)c1` as the molecule, how does the Potency read?
Its Potency is “inactive”.

Which Potency does the source give for `Cc1cccc(C)c1O` here?
Its Potency is “inactive”.

For `C/C=C/c1ccc(O)c(OC)c1`, which Potency is on record?
The Potency was “inactive”.

For `CN/C(=C\[N+](=O)[O-])NCCSCc1ccc(CN(C)C)o1`, which Potency is on record?
Its Potency is “inactive”.

Which Potency does the source give for `CC(=O)Oc1ccccc1C(=O)O` here?
The Potency was “inactive”.

For `CC(C)Cc1ccc(C(C)C(=O)O)cc1` (stereo not given), which Potency is on record?
Its Potency is “inactive”.

Which Potency does the source give for `C[C@]12C[C@H](O)[C@H]3[C@@H](CCC4=CC(=O)CC[C@@]43C)[C@@H]1CC[C@@H]2C(=O)CO` here?
Its Potency is “inactive”.

Which Potency does the source give for `CCN1CCCC1=O` here?
The Potency was “inactive”.

For `COC(=O)C1CCC(C(=O)OC)CC1` (stereo not given), which Potency is on record?
The Potency was “inactive”.

For `CN(C)Cc1cc(CN(C)C)c(O)c(CN(C)C)c1`, which Potency is on record?
The Potency was “inactive”.

Which Potency does the source give for `C=CC(=O)NC(C)(C)CS(=O)(=O)O` here?
The Potency was “inactive”.

Which Potency does the source give for `CCCCCCCCCCCCCC(=O)OC(C)C` here?
Its Potency is “inactive”.

Which Potency does the source give for `CC(=O)OC/C=C(C)/C=C/C=C(C)/C=C/C1=C(C)CCCC1(C)C` here?
The Potency was “inactive”.

For `COC(=O)c1ccc(O)cc1`, which Potency is on record?
The Potency was “inactive”.

Which Potency does the source give for `C=C(C)C(N)=O` here?
Its Potency is “inactive”.

Which Potency does the source give for `COC(=O)c1ccc(C=O)cc1` here?
Its Potency is “inactive”.

With `C[C@]12C=CC(=O)C=C1CC[C@@H]1[C@@H]2C(=O)C[C@@]2(C)[C@H]1CC[C@]2(O)C(=O)CO` as the molecule, how does the Potency read?
Its Potency is “inactive”.

With `OCCCc1ccccc1` as the molecule, how does the Potency read?
Its Potency is “inactive”.

For `C#C[C@]1(O)CC[C@H]2[C@@H]3CCC4=CC(=O)CC[C@@H]4[C@H]3CC[C@@]21CC`, which Potency is on record?
The Potency was “inactive”.

Which Potency does the source give for `N[C@@H](Cc1c[nH]c2ccc(O)cc12)C(=O)O` here?
The Potency was “inactive”.

For `COc1cc(C=O)ccc1O`, which Potency is on record?
Its Potency is “inactive”.

Which Potency does the source give for `CC(=O)c1ccc(S(=O)(=O)NC(=O)NC2CCCCC2)cc1` here?
Its Potency is “inactive”.

With `CC(=O)/C=C/C1=C(C)CCCC1(C)C` as the molecule, how does the Potency read?
The Potency was “inactive”.

Which Potency does the source give for `CCn1cc(C(=O)O)c(=O)c2ccc(C)nc21` here?
Its Potency is “inactive”.

With `Cc1cccc2ccccc12` as the molecule, how does the Potency read?
Its Potency is “inactive”.
